Data from PubChem BioAssay AID435026 (Broad Institute, 2010).
In all, about 1,000 compounds went through this assay and about 410 (41%) were called active. So high a share suggests a set chosen from earlier hits. The list is a sample of the results. A number with no mark means an inactive call.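 The calls were made as follows: active = fitted half-maximal inhibitory concentration no more than tenfold above the top dose tested; inconclusive = flat fit with 30 to 70% activity, or poor fit; inactive = half-maximal concentration beyond tenfold above the top dose.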

Assay: compounds reducing YIC probe YFP/CFP ratio – biochemical, fluorescence FRET, counter-screen for RanGTP-importin-beta inhibitor project, dose response (AID 435026)
Settings: Purified YIC probe, intramolecular FRET ratio YFP/CFP

Compound | IC50
CCCNS(=O)(=O)c1ccc2c(c1)CCCN2C(C)=O | > 50 µM
CC(=O)c1cc(C#N)c(N2CC(C)OC(C)C2)nc1C (configuration not stated) | > 50 µM
Cc1nc2ccccc2c2oc(C(=O)NCCCN3CCC(C)CC3)cc12 | > 50 µM
CC(=O)N1CCc2c(sc(NC(=O)CCS(=O)(=O)c3ccc(C)cc3)c2C(N)=O)C1 | 38 µM (active)
CC1(C)CC(=O)NC=C(c2ccccc2)C1 | > 50 µM
CCC(=O)Nc1c(S(=O)(=O)c2ccccc2)c2nc3ccccc3nc2n1Cc1ccccc1 | 17.3 µM (active)
CC(OC(=O)CNC(=O)c1cccc(F)c1)C(=O)NC1CCCCC1C (configuration not stated) | > 50 µM
O=C(NNc1c2ccccc2nc2ccccc12)c1cc2ccccc2cc1O | > 50 µM
O=c1cc(CN2CCN(S(=O)(=O)/C=C/c3ccccc3)CC2)c2ccc(O)cc2o1 | 44.1 µM (active)
CC(=O)c1ccc(-c2ccc(Cn3c(C)nc4cc(N)c(C)nc43)cc2)cc1 | > 50 µM
CN1CCN(c2cc(=O)n(-c3ccc(Cl)cc3)c(=O)[nH]2)CC1 | > 50 µM
CCOc1ccc(N=Cc2c(O)n(-c3cccc(C)n3)c(=O)c3ccccc23)cc1 | 34.7 µM (active)
CCN(CCO)C(=S)Nc1cc(C(=O)OC)ccc1C(=O)OC | > 50 µM
Cc1ccc(N2CCN(c3ccc(C)cc3)C2c2ccccn2)cc1 | > 50 µM
CCCOc1ccc(Cn2ccnc2)cc1[N+](=O)[O-] | > 50 µM
COc1ccc(CCn2c(=N)c(C(=O)NCc3ccco3)cc3c(=O)n4cccc(C)c4nc32)cc1 | 50.2 µM (active)
COC(=O)c1ccc2c(C(C)(C)O)c(C(C)(C)O)[nH]c2c1 | > 50 µM
CC1CC(=O)N(CC(=O)Nc2cccc(Cl)c2)c2ccccc2S1(=O)=O (configuration not stated) | > 50 µM
CC(C)C1C2=C(CC(C)(C)CC2=O)ON1c1ccccc1 (configuration not stated) | > 50 µM
COc1ccc(-n2cnc3cc(NCc4ccco4)ccc32)cc1 | > 50 µM
Cc1ccc(-n2c(=O)c(C#N)cc3c(=O)n4ccccc4nc32)cc1C | 1.78 µM (active)
CCN1CCc2nc(NC(=O)c3cc(F)c(F)cc3Cl)sc2C1 | > 50 µM
COc1ccc(C(=O)C[n+]2ccc(N)c(C)c2C)cc1 | > 50 µM
N#C/C(=C/c1ccc(N2CCCCC2)o1)C(=O)NCCc1c[nH]c2ccccc12 | 0.753 µM (active)

Compound | IC50
CCCC(C)c1nnc(NC(=O)C2CC(=O)N(c3ccc(OCC)cc3)C2)s1 (configuration not stated) | > 50 µM
CCOC(=O)c1c(C)oc2cc(Br)c(OCC(N)=O)cc12 | > 50 µM
N#C/C(=C\c1ccc(N2CCOCC2)o1)C(=O)N1CCOCC1 | 5.73 µM (active)
C/C(=N\N)c1c(-c2ccccc2)c2cc(Br)ccc2[nH]c1=O | > 50 µM
OCCNCc1cccc(OCc2ccccc2Cl)c1 | > 50 µM
CC1CN(c2cc(=O)n(-c3cccc(Br)c3)c(=O)[nH]2)CC(C)O1 (configuration not stated) | > 50 µM
COc1cc(SC)ccc1C(=O)Nc1nc(C)cs1 | > 50 µM
CCN(CC(=O)Nc1cccc(S(=O)(=O)N2CCCCC2)c1)Cc1ccccc1 | > 50 µM
CCN(CC)c1nc(-c2ccccc2)cc(C(F)(F)F)c1C#N | 9.38 µM (active)
CCOC(=O)c1oc2c(CN3CCN(CCO)CC3)c(O)c(CC)cc2c(=O)c1-c1nc2ccccc2s1 | 29.2 µM (active)
Cc1cc(O)ccc1NC1=CC(=O)CC(C)(C)C1 | > 50 µM
COc1cccc(C(=O)c2cc3ccc(O)cc3oc2=O)c1 | 28.1 µM (active)
CNC(=O)c1cc2c(ccc3ccccc32)oc1=N | 7.06 µM (active)
Oc1c(CN2CCN(c3ccc(F)cc3)CC2)cc(Cl)c2cccnc12 | > 50 µM
Cc1ccc(NC(=S)NCCN2CCOCC2)cc1 | > 50 µM
CN(C)CCCn1c(N)c(C#N)c2nc(C#N)c(C#N)nc21 | 25 µM (active)
COc1ccc(C(=O)Cc2cnn(-c3ccccc3)c2)c(O)c1 | > 50 µM
N#Cc1c(N)n(CCOC(=O)c2ccc(Cl)cc2)c2nc3ccccc3nc12 | 3.73 µM (active)
O=C(Nc1ccccc1-c1ccccc1)c1cccs1 | > 50 µM
COC(=O)c1cc2c(ccn2C)n1C | > 50 µM
CCN1C(=O)/C(=C2/Sc3ccccc3N2CCCS(=O)(=O)O)SC1=S | 15 µM (active)
N#C/C(=C/c1ccc(N2CCOCC2)o1)C(=O)N1CCOCC1 | 5.08 µM (active)
CCn1c2ccccc2c2cc(NC(=O)CNC)ccc21 | > 50 µM
